We go through 9 compounds from PubChem BioAssay (NCI).

Test in all cases: NCI-60 one-dose screen, 48 h (100 = growth as untreated, 0 = no growth, -100 = all killed)
For one assay, the system named is HCT-15 colon. The conditions noted are these: 10 µM unless noted.
For another assay, the system named is SNB-75 CNS. The conditions noted are these: 10 µM.
The subject of the next assay is SNB-19 CNS. The settings on record: 10 µM unless noted.
The next assay has as its system U251 CNS. The settings on record: 10 µM unless noted.
The subject of a further assay is PC-3 prostate. The settings on record: 10 µM unless noted.
A further assay concerns SK-MEL-5 melanoma. The settings on record: 10 µM unless noted.
The test system of the next assay is UACC-62 melanoma. The conditions noted are these: 10 µM unless noted.
The subject of the next assay is LOX IMVI melanoma. The settings on record: 10 µM unless noted.
A further assay has as its system SK-MEL-28 melanoma. The conditions noted are these: 10 µM unless noted.
The next assay relates to SK-MEL-2 melanoma. The settings on record: 10 µM unless noted.
The next assay deals with EKVX NSCLC. The settings on record: 10 µM unless noted.
In a further assay the test system is SN12C renal. The conditions noted are these: 10 µM unless noted.
In the next assay the test system is UO-31 renal. The settings on record: 10 µM unless noted.
A further assay concerns TK-10 renal. The conditions noted are these: 10 µM unless noted.
The next assay deals with CAKI-1 renal. The settings on record: 10 µM unless noted.
Another assay concerns A498 renal. The conditions noted are these: 10 µM unless noted.
The subject of a further assay is CCRF-CEM leukemia. The settings on record: 10 µM unless noted.
The subject of a further assay is MOLT-4 leukemia. The conditions noted are these: 10 µM unless noted.
The subject of the next assay is ACHN renal. The conditions noted are these: 10 µM unless noted.

The panel holds about 83,000 compounds, 20% with a hit somewhere; the sample as a whole holds those more often.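 Results are percent growth after 48 hours of single-concentration exposure. 100 means growth as in untreated cells, lower positive values show inhibition; negative values down to -100 show cell death.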 Values without a mark were called inactive. Activity calls are given as the source filed them. The calls were made as follows: active = growth percent below 10; inactive = the rest.

For `COc1cc(C2C3=C(COC3=O)Nc3cc4c(cc32)OCO4)cc2c1OCO2` (stereo not given), the growth with HCT-15 colon was 9.19% (active); in the assay on SNB-75 CNS, 42.2%; in the assay on SNB-19 CNS, 31%; in the assay on U251 CNS, 18.5%; with PC-3 prostate, 24%; with SK-MEL-5 melanoma, -60.6% (active). The growth in the assay with UACC-62 melanoma was 41.3%; in the assay with LOX IMVI melanoma, 16%; in the assay with SK-MEL-28 melanoma, 65.3%; in the assay on SK-MEL-2 melanoma, 41.6%; with EKVX NSCLC, 44.6%; with SN12C renal, 23.4%. Moreover, the growth was 51% in the assay with UO-31 renal; 55% in the assay on TK-10 renal; 44.1% in the assay with CAKI-1 renal; 21.3% in the assay with A498 renal; 8.12% (active) in the assay with CCRF-CEM leukemia; 12.1% with MOLT-4 leukemia.
Consider `COc1ccccc1CNCCCN1C(=O)c2ccc3c4c(ccc(c24)C1=O)C(=O)N(CCCNCCCCNCCCN)C3=O`, for which the growth in the assay on HCT-15 colon is -32.1% (active); in the assay on SNB-75 CNS it was -79.7% (active); with SNB-19 CNS, -31.1% (active); in the assay with U251 CNS, -51.8% (active); with PC-3 prostate it was -1.44% (active); with SK-MEL-5 melanoma it was -99.3% (active). Moreover, the growth in the assay with UACC-62 melanoma was -52% (active); in the assay on LOX IMVI melanoma it was 1.41% (active); in the assay with SK-MEL-28 melanoma it was -75.7% (active); with SK-MEL-2 melanoma it was -54.6% (active); in the assay on EKVX NSCLC, -41% (active); in the assay with SN12C renal, -32.8% (active). The growth in the assay with UO-31 renal is -1.99% (active); in the assay with CAKI-1 renal, 7.3% (active); in the assay with A498 renal it was -58.1% (active); in the assay on CCRF-CEM leukemia it was -19.1% (active); in the assay with MOLT-4 leukemia, -28.4% (active).
Regarding `COc1ccc(/C=C(\C#N)c2cc(OC)c3c(c2)OCO3)cc1`, the growth in the assay on HCT-15 colon is 15.7%; with SNB-75 CNS it was 39.8%; with SNB-19 CNS, 37.8%; in the assay on U251 CNS, 20.8%; in the assay on PC-3 prostate it was 23%; in the assay with SK-MEL-5 melanoma it was -58.9% (active). The growth is 39.3% in the assay on UACC-62 melanoma; 19.2% in the assay on LOX IMVI melanoma; 67.8% in the assay on SK-MEL-28 melanoma; 43.6% in the assay with SK-MEL-2 melanoma; 50.4% with EKVX NSCLC; 23.8% in the assay on SN12C renal. Also, the growth was 39.9% with UO-31 renal; 49.6% with TK-10 renal; 40.7% in the assay with CAKI-1 renal; 35.5% in the assay with A498 renal; 14.7% in the assay with CCRF-CEM leukemia; 7.91% (active) in the assay on MOLT-4 leukemia.
Turning to `COc1ccc(C2=CC(c3cc(OC)c(OC)c(OC)c3)NC(=O)N2)cc1OC` (stereo not given), the growth in the assay on HCT-15 colon was 27.5%; with SNB-75 CNS, 2.17% (active); with SNB-19 CNS it was 38.1%; in the assay on U251 CNS it was 21.1%; in the assay with PC-3 prostate, 51%; with SK-MEL-5 melanoma it was 18.5%. The growth was 44.5% in the assay with UACC-62 melanoma; 7.04% (active) with LOX IMVI melanoma; 40% in the assay on SK-MEL-28 melanoma; 20.7% with SK-MEL-2 melanoma; 35.5% in the assay with EKVX NSCLC; 23.7% in the assay on SN12C renal. In addition, the growth in the assay with UO-31 renal is 22.8%; in the assay with TK-10 renal it was 12.8%; with CAKI-1 renal it was 5.82% (active); in the assay with A498 renal it was 19.3%; with CCRF-CEM leukemia it was 6.59% (active); in the assay with MOLT-4 leukemia, 17.9%.
On to `CN(C)CCCC(C#N)c1ccccc1` (stereo not given), for which the growth is 103% in the assay with HCT-15 colon; 88.5% in the assay on SNB-75 CNS; 103% in the assay with SNB-19 CNS; 105% in the assay with U251 CNS; 99.1% in the assay with PC-3 prostate; 108% in the assay on SK-MEL-5 melanoma. The growth was 102% in the assay on UACC-62 melanoma; 103% with LOX IMVI melanoma; 119% in the assay with SK-MEL-28 melanoma; 109% with SK-MEL-2 melanoma; 118% with EKVX NSCLC; 101% in the assay with SN12C renal. Further, the growth with UO-31 renal is 104%; in the assay with TK-10 renal it was 100%; in the assay with CAKI-1 renal, 117%; with A498 renal, 107%; in the assay with CCRF-CEM leukemia, 105%; in the assay with MOLT-4 leukemia it was 91.6%.
Regarding `CC(=O)Nc1scc[n+]1Cc1ccccc1`, the growth is 101% in the assay with HCT-15 colon; 106% in the assay on SNB-75 CNS; 110% in the assay with SNB-19 CNS; 106% in the assay with U251 CNS; 94.2% with PC-3 prostate; 117% in the assay with SK-MEL-5 melanoma. The growth in the assay with UACC-62 melanoma was 114%; in the assay with LOX IMVI melanoma it was 87.9%; with SK-MEL-28 melanoma it was 109%; with EKVX NSCLC, 103%; in the assay on SN12C renal it was 111%; in the assay on UO-31 renal it was 91.1%. Moreover, the growth is 107% in the assay with ACHN renal; 87.4% in the assay on CAKI-1 renal; 112% in the assay with A498 renal; 90.1% in the assay with CCRF-CEM leukemia; 94.1% in the assay on MOLT-4 leukemia.
With `COc1ccc2c(c1)OC1=C(C(=O)OC1)C2c1cc(OC)c2c(c1)OCO2` (stereo not given), the growth is 19.2% with HCT-15 colon; 36.5% with SNB-75 CNS; 29% in the assay on SNB-19 CNS; 19.9% with U251 CNS; 22% in the assay on PC-3 prostate; -54.3% (active) in the assay with SK-MEL-5 melanoma. Besides, the growth was 39.7% with UACC-62 melanoma; 17.2% in the assay with LOX IMVI melanoma; 64.4% in the assay on SK-MEL-28 melanoma; 43.2% with SK-MEL-2 melanoma; 51.2% in the assay with EKVX NSCLC; 23.8% with SN12C renal. Besides, the growth in the assay on UO-31 renal was 41.6%; in the assay with TK-10 renal it was 47.3%; with CAKI-1 renal, 42.7%; in the assay on A498 renal, 24.2%; in the assay on CCRF-CEM leukemia, 16.3%; in the assay with MOLT-4 leukemia it was 5.79% (active).
Regarding `CCOC(=O)C1=C(C)NC(C)=C(C(=O)OCC)C1(C)C`, the growth with HCT-15 colon is 101%; in the assay on SNB-75 CNS, 87.3%; with SNB-19 CNS, 98.1%; with U251 CNS, 107%; in the assay on PC-3 prostate, 98.2%; with SK-MEL-5 melanoma, 97.7%. The growth is 98.7% with UACC-62 melanoma; 104% in the assay with LOX IMVI melanoma; 102% in the assay on SK-MEL-28 melanoma; 108% in the assay with EKVX NSCLC; 97% in the assay on SN12C renal; 100% in the assay on UO-31 renal. Further, the growth with TK-10 renal is 109%; in the assay with ACHN renal, 106%; in the assay on CAKI-1 renal, 107%; with A498 renal it was 108%; in the assay on CCRF-CEM leukemia, 94.4%; in the assay on MOLT-4 leukemia, 97%.
As to `C=C1CCC2C3(C)COC(c4ccc(N(C)C)cc4)OC3CCC2(C)C1C/C=C1/C(=O)OCC1O` (stereo not given), the growth in the assay with HCT-15 colon was 57.6%; in the assay with SNB-75 CNS, 73.8%; in the assay on SNB-19 CNS it was 85.9%; in the assay on U251 CNS, 51.1%; in the assay on PC-3 prostate, 9.17% (active); with SK-MEL-5 melanoma, 60.7%. For the same compound, the growth was 63.1% in the assay with UACC-62 melanoma; 11.9% in the assay with LOX IMVI melanoma; 94.9% with SK-MEL-28 melanoma; 45.1% in the assay with SK-MEL-2 melanoma; 85.7% in the assay with EKVX NSCLC; 44.9% in the assay with SN12C renal. For the same compound, the growth in the assay with UO-31 renal was 54.2%; with TK-10 renal, 94.3%; in the assay on ACHN renal, 79.3%; in the assay with A498 renal, 109%; in the assay with CCRF-CEM leukemia it was -41.6% (active); in the assay with MOLT-4 leukemia, 37.7%.
